Article PMC7862700, “An all-to-all approach to the identification of sequence-specific readers for epigenetic DNA modifications on cytosine”

Tests used:
Experiment in all cases: DAPPL (digital affinity profiling via proximity ligation, sequencing); 10 mM Tris-HCl pH 7.5, 50 mM NaCl, 1 mM DTT, 4% glycerol, room temperature, 30 min; GST-TFs on glutathione beads, 16-mer random dsDNA library, 0.1% formaldehyde crosslink after washing; high values mean tight binding
Settings in all cases: protein: recombinant; tags: N-terminal GST; dsDNA, one strand shown
FEV = biological target: T1, FEV (Homo sapiens, UniProt Q99581 1-238)
T1 sequence: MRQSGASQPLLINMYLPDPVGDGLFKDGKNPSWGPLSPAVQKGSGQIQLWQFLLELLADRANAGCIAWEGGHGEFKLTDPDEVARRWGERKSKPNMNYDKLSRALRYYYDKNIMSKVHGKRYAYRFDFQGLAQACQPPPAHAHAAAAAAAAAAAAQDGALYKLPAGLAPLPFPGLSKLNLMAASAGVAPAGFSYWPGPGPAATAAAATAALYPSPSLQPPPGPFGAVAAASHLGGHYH
Procedure, shortened: (§1)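 Yeast served to express human transcription factors as GST fusions, which were then captured on glutathione beads and labelled with DNA barcodes. Pooled with a tag-only sample, they were incubated with 200 nmole of a 16-mer random double-stranded DNA library for 30 min at room temperature in Tris/NaCl/DTT/glycerol buffer, washed, crosslinked with 0.1% formaldehyde, ligated by proximity, amplified by PCR and sequenced. Dividing each hexamer's read frequency for a factor by its frequency for the tag-only sample gives the binding signal.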

ETV5 = ETV5 (Homo sapiens, UniProt P41161 1-510)
Procedure, shortened: as §1

SPIC = biological target: T2, SPIC (Homo sapiens, UniProt Q8N5J4 1-248)
T2 sequence: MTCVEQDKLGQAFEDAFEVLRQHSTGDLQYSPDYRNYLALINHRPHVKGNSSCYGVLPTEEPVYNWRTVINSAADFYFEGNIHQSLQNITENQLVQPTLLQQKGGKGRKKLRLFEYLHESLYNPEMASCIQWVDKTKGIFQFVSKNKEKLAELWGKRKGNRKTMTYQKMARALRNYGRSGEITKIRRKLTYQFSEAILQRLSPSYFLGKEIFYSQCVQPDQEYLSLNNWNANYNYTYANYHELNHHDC
Procedure, shortened: as §1

ELF4 = ELF4 (Homo sapiens, UniProt Q99607 1-663)
Procedure, shortened: as §1

ELK4 = biological target: T3, ELK4 (Homo sapiens, UniProt P28324-2 1-405)
T3 sequence: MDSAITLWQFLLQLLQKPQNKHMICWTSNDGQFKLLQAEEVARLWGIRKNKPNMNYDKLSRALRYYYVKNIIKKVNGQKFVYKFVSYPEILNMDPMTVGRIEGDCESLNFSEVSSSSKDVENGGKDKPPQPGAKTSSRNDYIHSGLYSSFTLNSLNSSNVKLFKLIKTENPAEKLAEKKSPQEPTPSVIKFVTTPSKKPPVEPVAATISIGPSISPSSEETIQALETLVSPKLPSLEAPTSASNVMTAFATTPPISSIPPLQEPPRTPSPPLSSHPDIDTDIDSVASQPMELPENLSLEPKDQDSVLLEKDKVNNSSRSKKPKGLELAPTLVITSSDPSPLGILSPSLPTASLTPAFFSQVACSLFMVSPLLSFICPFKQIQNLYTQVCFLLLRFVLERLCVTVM
Procedure, shortened: as §1

ETV2 = biological target: T4, ETV2 (Homo sapiens, UniProt O00321 1-342)
T4 sequence: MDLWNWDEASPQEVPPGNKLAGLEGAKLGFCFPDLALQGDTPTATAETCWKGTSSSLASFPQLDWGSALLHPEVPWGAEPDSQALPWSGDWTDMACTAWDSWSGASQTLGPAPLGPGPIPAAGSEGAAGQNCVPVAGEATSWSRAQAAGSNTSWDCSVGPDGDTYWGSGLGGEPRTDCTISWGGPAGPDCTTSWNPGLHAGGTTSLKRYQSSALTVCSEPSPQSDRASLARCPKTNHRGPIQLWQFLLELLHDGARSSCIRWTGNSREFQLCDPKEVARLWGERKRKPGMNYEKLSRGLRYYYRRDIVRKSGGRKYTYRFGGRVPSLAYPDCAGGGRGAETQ
Procedure, shortened: as §1

ELF3 = biological target: T5, ELF3 (Homo sapiens, UniProt P78545 1-371)
T5 sequence: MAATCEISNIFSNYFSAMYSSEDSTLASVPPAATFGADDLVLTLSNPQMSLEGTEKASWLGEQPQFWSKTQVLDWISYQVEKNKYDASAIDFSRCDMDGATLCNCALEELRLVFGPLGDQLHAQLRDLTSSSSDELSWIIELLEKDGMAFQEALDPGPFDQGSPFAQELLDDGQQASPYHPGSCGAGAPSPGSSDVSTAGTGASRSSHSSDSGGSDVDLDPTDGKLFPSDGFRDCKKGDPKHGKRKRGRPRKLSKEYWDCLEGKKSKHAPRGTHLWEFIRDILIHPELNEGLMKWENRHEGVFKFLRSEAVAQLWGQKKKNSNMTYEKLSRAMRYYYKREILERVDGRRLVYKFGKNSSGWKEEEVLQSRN
Procedure, shortened: as §1

ETV1 = ETV1 (Homo sapiens, UniProt P50549 1-477)
Procedure, shortened: as §1

Chain of ETV5 (P41161 whole entry): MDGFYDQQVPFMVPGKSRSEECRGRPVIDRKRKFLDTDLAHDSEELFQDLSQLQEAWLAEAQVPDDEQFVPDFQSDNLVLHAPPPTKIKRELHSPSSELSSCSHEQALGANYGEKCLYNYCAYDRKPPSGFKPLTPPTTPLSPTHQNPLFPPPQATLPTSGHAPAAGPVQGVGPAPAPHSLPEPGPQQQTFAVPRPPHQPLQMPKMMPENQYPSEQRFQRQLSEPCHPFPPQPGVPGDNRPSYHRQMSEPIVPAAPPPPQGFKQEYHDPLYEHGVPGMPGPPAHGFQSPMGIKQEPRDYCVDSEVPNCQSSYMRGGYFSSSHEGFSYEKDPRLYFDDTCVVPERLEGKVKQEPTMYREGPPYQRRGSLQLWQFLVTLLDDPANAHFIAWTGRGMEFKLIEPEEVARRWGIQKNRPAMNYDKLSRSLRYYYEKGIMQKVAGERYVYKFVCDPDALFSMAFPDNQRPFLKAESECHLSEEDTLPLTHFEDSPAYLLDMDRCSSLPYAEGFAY
Chain of ETV1 (P50549 whole entry): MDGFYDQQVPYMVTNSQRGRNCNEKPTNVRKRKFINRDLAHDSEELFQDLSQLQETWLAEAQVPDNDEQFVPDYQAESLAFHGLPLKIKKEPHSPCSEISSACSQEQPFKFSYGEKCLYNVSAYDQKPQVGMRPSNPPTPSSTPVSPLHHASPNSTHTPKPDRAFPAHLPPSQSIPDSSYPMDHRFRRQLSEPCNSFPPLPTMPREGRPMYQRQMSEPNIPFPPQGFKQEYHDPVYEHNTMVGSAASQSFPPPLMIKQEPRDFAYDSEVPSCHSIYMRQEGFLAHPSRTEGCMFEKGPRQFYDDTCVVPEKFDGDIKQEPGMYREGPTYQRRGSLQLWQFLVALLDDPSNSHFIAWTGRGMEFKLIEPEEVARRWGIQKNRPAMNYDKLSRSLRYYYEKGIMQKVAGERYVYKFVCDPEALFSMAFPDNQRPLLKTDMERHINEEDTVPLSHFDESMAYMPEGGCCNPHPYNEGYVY
Chain of ELF4 (Q99607 whole entry): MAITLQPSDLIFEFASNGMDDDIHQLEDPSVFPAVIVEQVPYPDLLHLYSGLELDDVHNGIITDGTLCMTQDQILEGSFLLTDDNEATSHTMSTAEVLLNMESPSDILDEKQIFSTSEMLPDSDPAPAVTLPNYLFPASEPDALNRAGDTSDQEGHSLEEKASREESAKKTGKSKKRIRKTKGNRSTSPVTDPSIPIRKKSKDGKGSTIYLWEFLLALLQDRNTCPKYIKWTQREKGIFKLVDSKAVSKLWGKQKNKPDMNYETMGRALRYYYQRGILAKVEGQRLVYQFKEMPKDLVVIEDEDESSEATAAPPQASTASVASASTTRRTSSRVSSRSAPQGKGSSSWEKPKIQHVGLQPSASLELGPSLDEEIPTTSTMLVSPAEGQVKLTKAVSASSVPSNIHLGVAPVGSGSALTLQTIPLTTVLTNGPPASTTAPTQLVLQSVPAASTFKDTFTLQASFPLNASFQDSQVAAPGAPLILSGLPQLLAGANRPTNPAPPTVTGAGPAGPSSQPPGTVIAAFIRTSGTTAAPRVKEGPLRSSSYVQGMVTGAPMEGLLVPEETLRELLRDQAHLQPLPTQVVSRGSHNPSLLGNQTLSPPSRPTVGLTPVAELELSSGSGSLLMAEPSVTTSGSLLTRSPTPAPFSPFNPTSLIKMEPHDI

Row | Sequence | binding signal (FEV) | binding signal (ETV5) | binding signal (SPIC) | binding signal (ELF4) | binding signal (ELK4) | binding signal (ETV2) | binding signal (ELF3) | binding signal (ETV1)
1 | AACCAC | 1.2 fold enrichment (6-mer frequency, TF over GST control) | 1.17 fold enrichment (6-mer frequency, TF over GST control) | 1.25 fold enrichment (6-mer frequency, TF over GST control) | 1.26 fold enrichment (6-mer frequency, TF over GST control) | 1.26 fold enrichment (6-mer frequency, TF over GST control) | 1.05 fold enrichment (6-mer frequency, TF over GST control) | 1.21 fold enrichment (6-mer frequency, TF over GST control) | 1.17 fold enrichment (6-mer frequency, TF over GST control)
2 | GCATCC | 1.73 fold enrichment (6-mer frequency, TF over GST control) | 1.68 fold enrichment (6-mer frequency, TF over GST control) | 1.53 fold enrichment (6-mer frequency, TF over GST control) | 1.43 fold enrichment (6-mer frequency, TF over GST control) | 1.28 fold enrichment (6-mer frequency, TF over GST control) | 1.39 fold enrichment (6-mer frequency, TF over GST control) | 1.53 fold enrichment (6-mer frequency, TF over GST control) | 1.55 fold enrichment (6-mer frequency, TF over GST control)
3 | TGCGAC | 1.24 fold enrichment (6-mer frequency, TF over GST control) | 1.24 fold enrichment (6-mer frequency, TF over GST control) | 1.3 fold enrichment (6-mer frequency, TF over GST control) | 1.27 fold enrichment (6-mer frequency, TF over GST control) | 1.25 fold enrichment (6-mer frequency, TF over GST control) | 1.33 fold enrichment (6-mer frequency, TF over GST control) | 1.32 fold enrichment (6-mer frequency, TF over GST control) | 1.18 fold enrichment (6-mer frequency, TF over GST control)
4 | AGTGTT | 1.02 fold enrichment (6-mer frequency, TF over GST control) | 1.06 fold enrichment (6-mer frequency, TF over GST control) | 1.18 fold enrichment (6-mer frequency, TF over GST control) | 1.05 fold enrichment (6-mer frequency, TF over GST control) | 1.08 fold enrichment (6-mer frequency, TF over GST control) | 1.07 fold enrichment (6-mer frequency, TF over GST control) | 1.26 fold enrichment (6-mer frequency, TF over GST control) | 1.06 fold enrichment (6-mer frequency, TF over GST control)
5 | GTATCA | 1.04 fold enrichment (6-mer frequency, TF over GST control) | 1.01 fold enrichment (6-mer frequency, TF over GST control) | 1.03 fold enrichment (6-mer frequency, TF over GST control) | 1.05 fold enrichment (6-mer frequency, TF over GST control) | 1.12 fold enrichment (6-mer frequency, TF over GST control) | 1.12 fold enrichment (6-mer frequency, TF over GST control) | 1.17 fold enrichment (6-mer frequency, TF over GST control) | 1.05 fold enrichment (6-mer frequency, TF over GST control)
6 | GTATAC | 1.2 fold enrichment (6-mer frequency, TF over GST control) | 1.24 fold enrichment (6-mer frequency, TF over GST control) | 1.2 fold enrichment (6-mer frequency, TF over GST control) | 1.3 fold enrichment (6-mer frequency, TF over GST control) | 1.29 fold enrichment (6-mer frequency, TF over GST control) | 1.1 fold enrichment (6-mer frequency, TF over GST control) | 1.18 fold enrichment (6-mer frequency, TF over GST control) | 1.31 fold enrichment (6-mer frequency, TF over GST control)
7 | CTGTGC | 1.03 fold enrichment (6-mer frequency, TF over GST control) | 1.17 fold enrichment (6-mer frequency, TF over GST control) | 1.27 fold enrichment (6-mer frequency, TF over GST control) | 1.21 fold enrichment (6-mer frequency, TF over GST control) | 1.12 fold enrichment (6-mer frequency, TF over GST control) | 1.25 fold enrichment (6-mer frequency, TF over GST control) | 1.08 fold enrichment (6-mer frequency, TF over GST control) | 1.12 fold enrichment (6-mer frequency, TF over GST control)
8 | GACTAC | 1.08 fold enrichment (6-mer frequency, TF over GST control) | 1.15 fold enrichment (6-mer frequency, TF over GST control) | 1.13 fold enrichment (6-mer frequency, TF over GST control) | 1.11 fold enrichment (6-mer frequency, TF over GST control) | 1.18 fold enrichment (6-mer frequency, TF over GST control) | 1.22 fold enrichment (6-mer frequency, TF over GST control) | 1.2 fold enrichment (6-mer frequency, TF over GST control) | 1.17 fold enrichment (6-mer frequency, TF over GST control)
9 | ACATTG | 1.12 fold enrichment (6-mer frequency, TF over GST control) | 1.09 fold enrichment (6-mer frequency, TF over GST control) | 1.18 fold enrichment (6-mer frequency, TF over GST control) | 1.12 fold enrichment (6-mer frequency, TF over GST control) | 1.19 fold enrichment (6-mer frequency, TF over GST control) | 1.09 fold enrichment (6-mer frequency, TF over GST control) | 1.25 fold enrichment (6-mer frequency, TF over GST control) | 1.19 fold enrichment (6-mer frequency, TF over GST control)
10 | CGGTCT | 1.3 fold enrichment (6-mer frequency, TF over GST control) | 1.25 fold enrichment (6-mer frequency, TF over GST control) | 1.02 fold enrichment (6-mer frequency, TF over GST control) | 1.18 fold enrichment (6-mer frequency, TF over GST control) | 1.12 fold enrichment (6-mer frequency, TF over GST control) | 1.24 fold enrichment (6-mer frequency, TF over GST control) | 1.29 fold enrichment (6-mer frequency, TF over GST control) | 1.16 fold enrichment (6-mer frequency, TF over GST control)
11 | CCGGTT | 2.7 fold enrichment (6-mer frequency, TF over GST control) | 2.15 fold enrichment (6-mer frequency, TF over GST control) | 1.68 fold enrichment (6-mer frequency, TF over GST control) | 1.83 fold enrichment (6-mer frequency, TF over GST control) | 1.87 fold enrichment (6-mer frequency, TF over GST control) | 2.08 fold enrichment (6-mer frequency, TF over GST control) | 2.09 fold enrichment (6-mer frequency, TF over GST control) | 2.04 fold enrichment (6-mer frequency, TF over GST control)
12 | TGTGCC | 1.2 fold enrichment (6-mer frequency, TF over GST control) | 1.21 fold enrichment (6-mer frequency, TF over GST control) | 1.12 fold enrichment (6-mer frequency, TF over GST control) | 1.17 fold enrichment (6-mer frequency, TF over GST control) | 1.32 fold enrichment (6-mer frequency, TF over GST control) | 1.23 fold enrichment (6-mer frequency, TF over GST control) | 1.03 fold enrichment (6-mer frequency, TF over GST control) | 1.05 fold enrichment (6-mer frequency, TF over GST control)
13 | TGTCCC | 1.39 fold enrichment (6-mer frequency, TF over GST control) | 1.35 fold enrichment (6-mer frequency, TF over GST control) | 1.26 fold enrichment (6-mer frequency, TF over GST control) | 1.29 fold enrichment (6-mer frequency, TF over GST control) | 1.4 fold enrichment (6-mer frequency, TF over GST control) | 1.44 fold enrichment (6-mer frequency, TF over GST control) | 1.65 fold enrichment (6-mer frequency, TF over GST control) | 1.31 fold enrichment (6-mer frequency, TF over GST control)
14 | GCGACC | 1.19 fold enrichment (6-mer frequency, TF over GST control) | 1.09 fold enrichment (6-mer frequency, TF over GST control) | 1.2 fold enrichment (6-mer frequency, TF over GST control) | 1.25 fold enrichment (6-mer frequency, TF over GST control) | 1.03 fold enrichment (6-mer frequency, TF over GST control) | 1.26 fold enrichment (6-mer frequency, TF over GST control) | 1.08 fold enrichment (6-mer frequency, TF over GST control) | 1.06 fold enrichment (6-mer frequency, TF over GST control)
15 | GGATGT | 2.08 fold enrichment (6-mer frequency, TF over GST control) | 1.77 fold enrichment (6-mer frequency, TF over GST control) | 1.41 fold enrichment (6-mer frequency, TF over GST control) | 1.39 fold enrichment (6-mer frequency, TF over GST control) | 1.36 fold enrichment (6-mer frequency, TF over GST control) | 1.44 fold enrichment (6-mer frequency, TF over GST control) | 1.61 fold enrichment (6-mer frequency, TF over GST control) | 1.69 fold enrichment (6-mer frequency, TF over GST control)
16 | GCACAT | 1.23 fold enrichment (6-mer frequency, TF over GST control) | 1.2 fold enrichment (6-mer frequency, TF over GST control) | 1.14 fold enrichment (6-mer frequency, TF over GST control) | 1.12 fold enrichment (6-mer frequency, TF over GST control) | 1.06 fold enrichment (6-mer frequency, TF over GST control) | 1.09 fold enrichment (6-mer frequency, TF over GST control) | 1.11 fold enrichment (6-mer frequency, TF over GST control) | 1.1 fold enrichment (6-mer frequency, TF over GST control)
17 | CAACAA | 1.05 fold enrichment (6-mer frequency, TF over GST control) | 1.02 fold enrichment (6-mer frequency, TF over GST control) | 1.06 fold enrichment (6-mer frequency, TF over GST control) | 1.13 fold enrichment (6-mer frequency, TF over GST control) | 1.02 fold enrichment (6-mer frequency, TF over GST control) | 1.08 fold enrichment (6-mer frequency, TF over GST control) | 1.2 fold enrichment (6-mer frequency, TF over GST control) | 1.05 fold enrichment (6-mer frequency, TF over GST control)
18 | CCTGTG | 1.11 fold enrichment (6-mer frequency, TF over GST control) | 1.07 fold enrichment (6-mer frequency, TF over GST control) | 1.32 fold enrichment (6-mer frequency, TF over GST control) | 1.11 fold enrichment (6-mer frequency, TF over GST control) | 1.22 fold enrichment (6-mer frequency, TF over GST control) | 1.11 fold enrichment (6-mer frequency, TF over GST control) | 1 fold enrichment (6-mer frequency, TF over GST control) | 1.12 fold enrichment (6-mer frequency, TF over GST control)
